Results taken from the supplement of paper PMC10338343.
± gives the standard deviation.

test system: MILI (PIWIL2) piRISC loaded with piRNA #1 (26 nt); experiment: pre-steady-state target cleavage rate (min^-1); guide: piRNA #1 5'p-UGAGGUAGUAGGUUGUAUAGUAUCCA; MIWI and MILI are mouse PIWI proteins and EfPiwi is from a freshwater sponge; tags in brackets are library labels; higher = faster piRNA-guided slicing of the target; conditions: auxiliary factor: 500 nM mouse GTSF1
In short: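 Cleave-'n-Seq: a transcribed, DNA-blocked target RNA library (0.1 nM) was mixed with 1 nM active affinity-purified piRISC carrying one synthetic guide, with or without 500 nM GTSF1 partner protein, in HEPES–potassium acetate buffer at 33 °C for 0–8 or 0–960 min. Uncleaved targets were sequenced and normalised to depth and to weakly complementary targets. Three trials were pooled, and k3 was capped at 0.0001 min^-1. The pre-steady-state cleavage rate came from a burst-and-steady-state fit.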

Sequence | pre-steady-state target cleavage rate
GGAGACCUAUCUAUACAACCUACUACCCUCA | 0.132 ± 0.015
GGAGACCUUACUAUAGAACCUACUUCCUCA | 0.00446 ± 0.0033
GGAGACCUUCCUAUACAACCUACUACCUCA | 0.113 ± 0.027
GGAGACCUAUGAUUACAACCUACAUCCUCA | 0.00278 ± 0.0025
GGAGACCUUUCUAUACAACCUACUAGCUCA | 0.0622 ± 0.013
GGAGACCUAUGUAUACAACCUUCAACCUCA | 0.00276 ± 0.0024
GGAGACCUAUGAUAUGAACCUACUACGCUCA | < 0.0001
GGAGACCUAUGUUUAGAACCUACUACCUCA | 0.00346 ± 0.0023
GGAGUGGAUUCUAUAGAACCUACUACCUCA | 0.179 ± 0.012
GGAGACCUAUGUAUACAAGCUAGUACCUCA | 0.0538 ± 0.0098
GGAGACCUAUGUAUACAACCUAACUACCUCA | 0.00595 ± 0.0023
GGAGACCUUACUAUUCAACCUUCUACCUCA | 0.00471 ± 0.0024
GGAGACCUUACUAUACAACCUUCUACCUCA | 0.00711 ± 0.0021
GGAGACCUAACUUAUCAACCUACUACCUCA | 0.0153 ± 0.0078
GGAGAGGAUACUAUACAACCAACUACCACA | 0.0058 ± 0.0018
GGAGACCUAUGAUAACAUCCUACUAGCUCA | 0.00409 ± 0.0032
GGAGACCUAUGUAUACAUCCUACUACGUCA | 0.0275 ± 0.0061
GGAGACCUAUCUAUACAACCUACAUCCUCA | 0.0186 ± 0.0046
GGAGACCUUACUUUACAACCUACUUCCUCA | 0.0347 ± 0.011
GGAGACCUAUCUAUACAACCUUACUACCUCA | 0.00278 ± 0.0026
GGAGACCUUACUAUUCAACCUACAACCUCA | 0.12 ± 0.013
GGAGACCUAUGUAUACAUCCUUCUACCUCA | 0.00859 ± 0.0018
GGAGACCUAUGUAUACAACCUACUACCUGA | 0.0463 ± 0.008
GGAGACCAUACAAUACAACCUACUACGUCA | 0.0912 ± 0.014
